Screening data: PubChem BioAssay, National Center for Advancing Translational Sciences (NCATS)
FMDV inh – foot and mouth disease virus antiviral activity; Potency, µM (top dose mostly 57.9 µM), for the others: at the highest dose activity change, negative = inhibition, hits mostly inhibitors; 410,000 tested, 1.2% active; FMDV antiviral cell-based qHTS; calls by dose curve; tested in HEK293T cells; further: read-out not given here; potency means the concentration at half of the fitted maximal effect; nearly all actives have a fitted effect of over 45% in size
LASV entry inh – blocks Lassa virus binding to or entry into cells | Lassa virus pseudotype entry inhibition, cell reporter | 300,000 tested, 1.2% active | Potency, µM (highest dose often 37.9 µM), inactives show top-dose activity change, negative = inhibition, actives largely listed as inhibitors; calls by dose curve; tested in HEK293 cells; further: potency means the concentration at half of the fitted maximal effect; nearly all actives have a fitted effect of over 50% in size
HCMV inh – inhibitors of human cytomegalovirus; HFF cells, HCMV-luciferase reporter, 72 h; hits give low values; activity change, negative = inhibition, % at 57.5 µM; 410,000 tested, 4.5% active; in the data active means activity change below about -60%; inconclusive means no clear call, values can overlap the other calls; inactive means above about -39%
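Two compound doses tested in HFFs infected with HCMV-luciferase, MOI 1 PFU/cell, 72 h at 37C. Lysate luminescence read with OneGlo; data normalized against buffer-only and 10uM Salinomycin inhibitor controls.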
VACV mCherry inh – vaccinia inhibition (mCherry reporter); Vaccinia virus mCherry reporter infection, fluorescence; Potency, µM (titrated, usually from 36.5 µM), inactives show top-dose activity change, negative = inhibition, usual class: inhibitors; 310,000 tested, 0.63% active; AID 720579; calls by dose curve; tested in A549 cells; further: potency means the concentration at half of the fitted maximal effect; nearly all actives have a fitted effect of over 35% in size
VACV Venus inh – vaccinia inhibition (Venus reporter). Vaccinia virus Venus reporter expression, fluorescence. Potency, µM (top dose mostly 36.5 µM), for the others: at the top dose activity change, negative = inhibition, usual class: inhibitors. 330,000 tested, 0.46% active. AID 720580; calls by dose curve; tested in A549 cells; further: potency means the concentration at half of the fitted maximal effect; nearly all actives have a fitted effect of over 30% in size
Marburg entry inh – blocks Marburg virus binding to or entry into cells; Marburg virus pseudotyped entry inhibition, cell reporter; Potency, µM (doses to about 37.8 µM), inactives show top-dose activity change, negative = inhibition, usual class: inhibitors; 300,000 tested, 1.8% active; calls by dose curve; tested in HEK293 cells; further: potency means the concentration at half of the fitted maximal effect
* = called active by the depositor; i = inactive; u = inconclusive; x = no result given; + = active, no number; [ ] = remark or other dose. An excerpt weighted towards active compounds, which were near 6.5% of everything screened. On the % scale 0 is the no-effect control and ±100 the full control effect.

SMILES	FMDV inh	LASV entry inh	HCMV inh	VACV mCherry inh	VACV Venus inh	Marburg entry inh
CCN1CCN(CCNC(=O)c2ccc3nc(-c4cccc(C)c4)c(-c4cccc(C)c4)nc3c2)CC1	-19%	x	-109*	x	x	x
CCOC(=O)c1nnn(-c2nonc2-n2cccc2)c1CCl	14µM*	-17%	u	x	-2%	-8%
CSc1ccc(CNC(=O)c2ccccc2NC(=O)c2nsc3ccccc23)cc1	-15%	12%[46.1 µM]	19	-8%	-23%	x
COCCOC(=O)C1=C(C)NC(C)=C(C(=O)OC(C)C)[C@@H]1c1cccc([N+](=O)[O-])c1	-13%	x	x	x	x	u
C[C@@H]1COc2cc(Br)ccc2S(=O)(=O)N1	x	1%[46.1 µM]	x	x	x	x
O=C1/C(=C/c2ccc(N3CCOCC3)o2)SC(=Nc2ccccc2)N1CCc1c[nH]c2ccccc12	-16%	7.1µM*	x	u	20%	u
CC(C)Oc1ccc(Nc2cc3c(cn2)cc(-c2cccc(C(F)(F)F)c2)n3C)cc1	x	x	-5	x	x	x
CCCSC1=C(C#N)[C@H](c2ccc(OC)cc2)C2=C(CC(C)(C)CC2=O)N1	x	x	x	x	x	-10%
O=C(O)CCCC(=O)OCCCCc1cccs1	6%	8%	-22	x	x	2%
COc1cc(C(C(=O)NC2CCCCC2)N(Cc2cccs2)C(=O)Cc2c[nH]c3ccccc23)cc(OC)c1OC (stereo unspecified)	u	-17%	-79*	x	x	-32%
O=C(/C=C/c1ccc2ccccc2n1)N1CCN(c2ccccc2)CC1	-16%	-6%[46.1 µM]	-21	-7%	-15%	u
CC(C)Oc1ccc(CNC(=O)c2sc3ncccc3c2-n2cccc2)cc1	u	-6%[46.1 µM]	-39	-11%	-7%	x
CSc1ccc(/C=C/c2ccnc3ccccc23)cc1	x	x	x	-6%	4%	x
Cc1cc(Br)ccc1NC(=O)CNC(=O)Cn1ncc(Cl)c(Cl)c1=O	6.3µM*	x	-101*	-4%	-8%	-26%[46.1 µM]
CCOc1ccccc1NC(=O)N1CCC2(CC1)Oc1ccccc1C(=O)N2Cc1ccccc1F	-25%	x	-6	i	-7%	u
O=C(NCc1ccccn1)c1cnn(-c2nccc(-c3cccs3)n2)c1C1CC1	-5%	x	x	i	-25%	x
Cc1ccccc1-c1cccc(CN2CCc3nnc(C(C)NC(=O)c4cccnc4)n3CC2)c1 (stereo unspecified)	-5%	x	x	-19%	-11%	x
COc1ccc(S(=O)(=O)N2CCCCC2)cc1N(C)S(=O)(=O)c1ccccc1	-1%	4%	20	-2%	-19%	u
CC(C)Oc1ccc(CNC(=O)C2=Cc3ccccc3OC2)cc1	23%	-12%[46.1 µM]	35	-6%	-10%	x
CC(C)CCNC(=S)Nc1ccc(Br)cc1	-16%	u	u	-13%	u	u
COc1ccccc1CNC(=O)c1ccc(-c2nc(CS(=O)c3ccc(C)cc3)c(C)o2)cc1 (stereo unspecified)	u	-1%[46.1 µM]	0	-25%	-16%	x
CCc1ccc(CN2CCC(C(=O)Nc3ccc(Oc4ccccc4)nc3)CC2)o1	u	-27%[46.1 µM]	-72*	i	-23%	u
CCOc1cc(C(=O)Nc2ccc3c4c(cccc24)C(=O)N3CC)cc(OCC)c1OCC	u	-3%	100	x	x	18µM*
COc1ccc(CCN2C(=O)c3[nH]nc(-c4ccccc4O)c3C2c2cccc(Cl)c2)cc1 (stereo unspecified)	-13%	u	u	2%[1.46 µM]	u	u
Cc1ccc(NC(=O)/C=C/c2ccco2)cc1S(=O)(=O)N1CCCCCC1	0%	x	-89*	x	x	x
SMILES	FMDV inh	LASV entry inh	HCMV inh	VACV mCherry inh	VACV Venus inh	Marburg entry inh
O=C(c1ccccc1)C1OC1C(=O)c1ccccc1 (stereo unspecified)	-9%	u	-11	u	-29%	7.9µM*
Cc1cc(Cl)c(C)c(S(=O)(=O)N2CCN(CC(=O)N3CCOCC3)CC2)c1Cl	-19%	x	+	x	x	x
COc1cccc(-c2nc3c(c(SCc4ccccc4Cl)n2)Cc2c(CO)cnc(C)c2O3)c1	-25%	-13%[46.1 µM]	1	-3%	-4%	x
c1ccc2c(c1)N1CCCN=C1N2CCN1CCCCC1	-9%	-26%	u	x	x	13µM*
Cc1cc2c(cc(C(=O)OCC(=O)NCc3cccs3)n2C(C)C)o1	x	9.2µM*	x	-22%	-24%	u
COCCNC(=S)N/N=C/c1ccccc1C(=O)O	9%	10%	-5	-20%	-13%	16%
COc1ccc(-c2cc(-c3cc(C)ccc3O)[nH]n2)cc1	14%	u	-35	8.9µM*	u	u
O=[N+]([O-])c1ccc(N2CCN(Cc3ccc4c(c3)OCO4)CC2)nc1	u	u	12	u	-14%	u
Cc1cc(O)c(-c2cc(C(=O)Nc3sc4c(c3C(=O)NCc3ccco3)CCC4)[nH]n2)cc1C	-4%	x	-24	u	0%	x
O=C(N/N=C/c1sc(N2CCOCC2)nc1-c1ccccc1)c1ccccc1Cl	-16%	u	5	-5%	-20%	9%[46.1 µM]
O=C(NCCc1ccccc1)C(=O)NCC1CCCN1S(=O)(=O)c1ccccc1 (stereo unspecified)	-19%	u	-28	u	u	11µM*
O=C(Nc1cccnc1)C12CC3CC(CC(C3)C1)C2	-18%	5%	-64*	1%	2%	-19%
C=CCn1c(=NC(=O)C2COc3ccccc3O2)sc2cc(S(N)(=O)=O)ccc21 (stereo unspecified)	32µM*	2%	24	-19%	-26%	13%
CN(C)c1ccc(-c2nc3ccccn3c2Nc2ccc3c(c2)OCCO3)cc1	17%	6%[46.1 µM]	-96*	-13%	-6%	u
CC1=NC(=O)C(C#N)C=C1c1ccncc1 (stereo unspecified)	x	x	x	x	x	0%
Cc1nc2c(c3c1[nH]c1ccccc13)C(O)CC(C)(C)C2 (stereo unspecified)	u	u	-90*	u	-25%	u
CC(=O)c1c(C)[nH]c(C(=O)Nc2ccc(Cl)c(S(=O)(=O)N3CCOCC3)c2)c1C	22µM*	u	94	u	-26%	u
Cc1ccccc1NC(=O)c1ccc(Nc2c([N+](=O)[O-])cc([N+](=O)[O-])c3ccccc23)cc1	u	u	-92*	u	-25%	u
CCCCOc1cccc(C(=O)Nc2ccc(NC(=O)c3cccs3)cc2)c1	13%	u	-89*	-14%	u	u
CC(C)(C)C(=O)Nc1ccc(NC(=O)c2ccco2)nc1	6.3µM*	u	-96*	-8%	-6%	u
CC(C)C(=O)Nc1nnc2n1CCS2	-1%	-1%[46.1 µM]	5	11%	3%	x
